# Compound activity as filed in PubChem BioAssay.
# Rows were chosen to be rich in hits. Some 9.2% of all compounds tested hit in one or more screens of this group.
# SMN2 splice up – increases expression of the SMN2 splice variant; 2.8% of 210,000 active; Potency, µM (highest dose often 46.1 µM), hits mostly activators; HEK293 SMN2-luciferase splicing reporter, luminescence, 30-36 h; note: nearly all actives have a fitted effect of over 55% in size
#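 HEK293 cells carry an SMN2 minigene-luciferase reporter in which exon 7 inclusion puts luciferase in frame. Cells were seeded at 2000 cells/well, attached for 10-12 hours, then exposed to compounds for 30-36 hours at 37C before ONE-Glo luminescence.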
# FLuc counter – firefly luciferase modulation, counter-screen for miR-21 project | purified FLuc, Km substrates, luminescence inhibition | Potency, µM (series often up to 57.5 µM), most hits filed as inhibitors | 6.9% of 360,000 active | AID 588342; note: nearly all actives have a fitted effect of over 55% in size
# Target sequence (P08659 whole entry, looked up): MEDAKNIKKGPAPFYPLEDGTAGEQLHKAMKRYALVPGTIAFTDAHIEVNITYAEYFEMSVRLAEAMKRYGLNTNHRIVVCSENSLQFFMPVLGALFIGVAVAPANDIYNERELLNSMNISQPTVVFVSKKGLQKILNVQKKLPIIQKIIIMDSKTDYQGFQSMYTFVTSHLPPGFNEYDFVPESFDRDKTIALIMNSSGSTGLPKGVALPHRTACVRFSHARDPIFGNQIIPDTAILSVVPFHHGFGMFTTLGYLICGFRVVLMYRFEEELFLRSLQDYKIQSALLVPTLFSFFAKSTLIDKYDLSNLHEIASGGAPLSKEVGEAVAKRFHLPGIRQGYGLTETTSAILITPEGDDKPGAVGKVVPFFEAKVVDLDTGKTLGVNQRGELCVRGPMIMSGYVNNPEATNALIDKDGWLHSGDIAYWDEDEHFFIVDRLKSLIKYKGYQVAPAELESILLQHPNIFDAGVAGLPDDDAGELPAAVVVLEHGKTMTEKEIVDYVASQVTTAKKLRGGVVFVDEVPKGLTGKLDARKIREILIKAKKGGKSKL
#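 Biochemical qHTS of compounds, final roughly 60 µM downward over six points, against 10 nM purified firefly luciferase using Km concentrations of substrates (10 uM D-luciferin, 10 uM ATP) in Tris acetate pH 7.5 buffer; luminescence output.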
# Rab9 promoter act – activates the Rab9 promoter; Huh7 Rab9 promoter-luciferase reporter, luminescence, 24 h; Potency, µM (top dose mostly 9.22 µM), actives largely listed as activators; 2.8% of 320,000 active; note: nearly all actives have a fitted effect of over 60% in size
#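 Using Huh7 cells stably transfected with Rab9 promoter–luciferase, compounds were incubated 24 h at 37 °C, 5% CO2; luciferase luminescence was read 10 min after reagent addition.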
# ELG1 genotox – induces genotoxicity in HEK293T cells with luciferase-tagged ELG1; AID 504466; HEK293T ELG1-luciferase reporter, luminescence, 16 h; 1.3% of 330,000 active; Potency, µM (series often up to 46 µM), usual class: activators; note: nearly all actives have a fitted effect of over 60% in size
#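 HEK293T cells expressing luciferase-tagged ELG1 were treated with compound or DMSO for 16 hr at 37°C. Luciferase activity was then read after 30 min with ONE-Glo at room temperature; rising signal flags genetic stress.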
# NPC1 prom act – activators of NPC1 promoter; 2.4% of 320,000 active; Huh7 NPC1 promoter luciferase reporter, 24 h; Potency, µM (titrated, usually from 9.22 µM), most hits filed as activators; note: nearly all actives have a fitted effect of over 60% in size
#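 Huh7 cells stably carrying NPC1 promoter–luciferase, plated in Opti-MEM with 10% FBS for 2 h, were exposed to compound in DMSO for 24 h at 37 °C; luciferase reagent was added for 10 min and luminescence read.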
# ELG1 DNA repair – ELG1-dependent DNA repair inhibition. HEK293T ELG1-luciferase reporter, luminescence, 16 h; DNA damage induced by 5-fluorouridine. Potency, µM (top dose mostly 46.1 µM), most hits filed as inhibitors. 2.3% of 330,000 active. AID 504467; note: nearly all actives have a fitted effect of over 55% in size
#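 Reporter activity after DNA damage by 5-fluorouridine is monitored. Compound-treated cells incubate 16 hr at 37 °C, then ONE-Glo is added for 30 min before luminescence reading.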
# Numbers stand for hits; - = inactive; ? = inconclusive; . = not tested or not shown; [ ] = another dose, or the depositor's remark. Calls come from the whole dose curve; as a rule, active = well fitted curve in the direction sought with a large enough effect; inconclusive = small, poorly fitted or top-dose-only effect, or another doubt; inactive = no such curve, though single readings can be large; an effect the other way counts as inactive or inconclusive.
SMILES,SMN2 splice up,FLuc counter,Rab9 promoter act,ELG1 genotox,NPC1 prom act,ELG1 DNA repair
COc1ccc(N(C)S(=O)(=O)c2cccc(C(=O)Nc3nc(C)cs3)c2)cc1,.,-,-,-,-,?
O=C(CN(C(=O)c1csnn1)c1ccccc1F)NC1CCCCC1,.,-,-,-,-,-
CCS(=O)(=O)C1=NN2C(=N)/C(=C\c3ccc(OC(=O)c4ccco4)c(OC)c3)C(=O)N=C2S1,.,?,-,-,-,-
COc1ccc(NC(=O)c2ccccc2)c([N+](=O)[O-])c1,?,?,2.8µM,?,?,?
CCOc1ccc(NC(=O)COC(=O)CNC(=O)c2ccc(-c3ccccc3)cc2)cc1,.,?,-,-,-,-
C[C@@H]1CN([C@H](C)CO)C(=O)Cc2cc(NC(=O)Nc3ccccc3)ccc2O[C@@H]1CN(C)Cc1ccc2c(c1)OCO2,.,.,.,-,.,16.4µM
O=C(N/N=C/C=C/c1ccccc1[N+](=O)[O-])c1cc(-c2cccnc2)nc2ccccc12,-,?,-,-,-,16µM
Nn1c(SCC(=O)Nc2ccc3c(c2)OCO3)nnc1C1CC1,-,-,-,-,-,-
Cc1ccc(C)c(-n2c3nc(=O)[nH]c(=O)c-3cc3c(C)nn(-c4ccccc4)c32)c1,-,-,.,.,.,.
Nc1ccc2c(c1)COC2=O,-,17µM,-,-,-,?
CN(C)/C=C/C(=O)c1ccc(F)cc1,-,-,-,-,-,-
CC(=O)Oc1oc(-c2ccccc2)nc1C=Nc1ccccc1,-,-,-,-,-,-
Cc1cccc(OCC(=O)Nc2c(C(=O)Nc3ccc(F)cc3)oc3ccccc23)c1,-,-,.,.,.,.
Cc1nccc2[nH]c(=O)c(C(=O)NC3CCCCC3C)cc12 (centres undefined),13µM,-,-,-,-,?
COc1ccccc1C(=O)NNC(=O)c1ccc2ccccc2c1,.,12µM,-,-,-,-
CC(C)c1ccc(/C=C2\CC/C(=C\C=N\N(C)C)C2=O)cc1,12.6µM,2.39µM,?,3.26µM,?,?
Cc1nn(-c2ccccn2)c2c1-c1nc(N)ncc1CC2,?,11µM,3.2µM,-,3.5µM,?
O=C(c1ccc2c(c1)OCCO2)N(Cc1cccnc1)c1nc2ccc(F)cc2s1,.,17µM,.,.,.,.
O=C(CN1C(=O)/C(=C/c2ccco2)SC1=S)Nc1ccc(O)c(C(=O)O)c1,.,?,-,-,-,-
COc1ccccc1NC(=O)n1ncc2c(C)cccc21,.,-,.,.,.,.
COc1ccc(Nc2cnn(-c3nc4ccccc4s3)c(=O)c2Cl)cc1,10µM,11µM,?,?,?,?
O=C(/C=C/c1ccc(S(=O)(=O)N2CCOCC2)cc1)Nc1ccc(F)c(F)c1F,.,.,.,-,.,21µM
Cc1cc(O)c(-c2cc(C(=O)Nc3cccnc3)[nH]n2)cc1C,.,1.9µM,1µM,3.7µM,0.25µM,?
COc1ccc(C(=O)NCCS(=O)(=O)NCc2ccccc2OC)cc1,.,-,-,-,-,-
CC1(C(=O)OCC(=O)Nc2ccccc2Cl)CC1(Cl)Cl (centres undefined),-,?,?,-,-,-
SMILES,SMN2 splice up,FLuc counter,Rab9 promoter act,ELG1 genotox,NPC1 prom act,ELG1 DNA repair
COc1ccc(CCNC(=O)c2ccc3c(c2)N(Cc2c(F)cccc2Cl)C(=O)CS3)cc1OC,.,-,.,.,.,.
C=CCN(CC=C)S(=O)(=O)c1ccc(C(=O)Nc2nnc(CSC)o2)cc1,-,-,-,-,-,18µM
CC(=O)N1CCCc2cc(S(=O)(=O)N3CCC(C(=O)Nc4ccc(C)cc4Cl)CC3)ccc21,.,-,.,.,.,.
Cc1c(Cl)cccc1N1CCn2c1nc1c2c(=O)n(CC(=O)O)c(=O)n1C,-,-,.,.,.,.
Cc1nc(C)c(-c2nnc(-c3ccccc3Cl)o2)cc1C(=O)NN,.,-,-,-,-,-
O=C(Nc1ccccc1)Nc1ccccc1C(=O)NCC1CC1,.,15.1µM,-,-,-,-
NCc1cccc(CNc2ccc([N+](=O)[O-])cc2C(N)=O)c1,.,-,3.2µM,?,?,-
O=C(Nc1ccc(Cl)cn1)c1ccccc1F,16µM,4.3µM,.,.,.,.
O=C(NCc1ccccc1)c1ccc2c(c1)N(Cc1ccc(F)cc1)CCS2,-,-,.,.,.,.
COc1ccc(NC(=O)N2CC3(CCN(C(=O)c4csnn4)CC3)C2)cc1,-,.,.,.,.,.
O=C(N/N=C1\CCc2ccccc21)c1ccccc1O,1.1µM,1.7µM,0.79µM,?,0.63µM,?
CC12CCC(=O)N1C(C(=O)Nc1nnc(SCc3ccc(F)cc3)s1)CS2 (centres undefined),.,-,-,-,-,-
CC(C)(C)C(=O)Nc1cccc(-c2cn3cccnc3n2)c1,.,-,.,.,.,.
Cc1ccc(NC(=O)N2CCc3ccccc3C2)cc1,11µM,12µM,3.5µM,8.2µM,2.8µM,?
CC1CCN(C(=O)C(C)Sc2nc(-c3ccccc3)cc(C(F)(F)F)n2)CC1 (centres undefined),-,-,-,-,-,?
O=C(Nc1ccc2c(c1)OCCO2)c1cccc(Br)c1,.,1.1µM,1.4µM,2.6µM,1.3µM,?
Oc1ccc(-c2[nH]nc(-c3ccccc3)c2-c2nc3ccccc3[nH]2)cc1,-,-,-,-,-,-
CCCc1nn(C)c(C(=O)Nc2ccc(Cl)cc2)c1Cl,-,-,-,-,-,?
Clc1ccc(-n2nnc(-c3cccnc3Cl)n2)cc1Cl,.,1.3µM,1.1µM,10µM,1µM,?
Nc1ccccc1NC(=O)NC(=O)c1ccccc1,.,11µM,2.2µM,?,?,?
CC1(C)OC(=O)C(=CNc2cccc(C(=O)O)c2)C(=O)O1,-,15µM,?,-,-,-
Cc1ccc(O)c(C(=O)/C=C/c2ccc3c(c2)OCCO3)c1,-,24µM,?,-,-,-
Cc1ccc(C)c(COC(=O)c2cccc(S(=O)(=O)N3CCCC3)c2)c1,.,-,-,-,-,-
CCOc1ccccc1CNC(=O)c1ccc(CS(=O)Cc2cccc(Cl)c2)o1 (centres undefined),.,-,.,.,.,.
O=[N+]([O-])c1cccc(C(F)(F)F)c1,-,.,.,.,.,.
SMILES,SMN2 splice up,FLuc counter,Rab9 promoter act,ELG1 genotox,NPC1 prom act,ELG1 DNA repair
CCOc1ccc2nc(N(Cc3cccnc3)C(=O)c3ccco3)sc2c1,.,17µM,.,.,.,.
O=C(Nc1ccc(NC(=O)c2ccco2)nc1)c1cccc(F)c1,.,5.36µM,3.16µM,?,0.891µM,?
CCN(CC)C(=O)c1cc(-c2ccc(Cl)cc2)on1,10µM,13µM,.,.,.,.
O=S(=O)(Nc1cccnc1Cl)c1ccc(F)cc1,.,-,-,-,-,-
CCOC(=O)c1nc(Nc2cccc(C)c2)c2ccccc2n1,-,-,-,-,-,16µM
COc1cc(NC2c3ccccc3C(=O)N2c2ccc(C)cn2)cc(OC)c1OC (centres undefined),11µM,?,?,?,?,?
Cc1cc(-c2nc3ncccc3o2)ccc1N,11µM,17µM,?,?,?,?
COc1ccc(-c2cc(C(=O)Nc3ccccc3O)c3ccccc3n2)cc1OC,-,?,-,-,-,23µM
O=C(Nc1ccc(-c2cnco2)cc1)c1ccccc1,.,?,2.5µM,?,3.2µM,?
